Measurements taken from PubChem BioAssay (NCATS).
“And” between values parts separate entries of the source, which are not always exact repeats. Equal values may be shown once. Results filed as inconclusive are left out. A call without a number means that no potency is given here. The source made the active and inactive calls. Unless noted, calls come from the whole dose curve; as a rule, active = well fitted curve in the direction sought with a large enough effect; inconclusive = small, poorly fitted or top-dose-only effect, or another doubt; inactive = no such curve, though single readings can be large; an effect the other way counts as inactive or inconclusive.

Columns and labels:
[1] = Primary qHTS for small molecule stabilizers of the endoplasmic reticulum resident proteome: Secreted ER Calcium Modulated Protein (SERCaMP) assay (AID 1508630)
How it was run: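 The SH-SY5Y reporter protocol was run at 3 concentrations up to 38.3 uM (primary) or 11 concentrations (follow-up): 16 h compound, 100 nM thapsigargin for 4 h, then extracellular luciferase luminescence.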

[2] = Confirmatory qHTS for small molecule stabilizers of the endoplasmic reticulum resident proteome: Secreted ER Calcium Modulated Protein (SERCaMP) assay (AID 1508628); note: nearly all actives have a fitted effect of over 40% in size; note: potency is the fitted concentration of half-maximal effect
How it was run: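 Reporter secretion upon ER calcium depletion (100 nM thapsigargin, 4 h, 37C) is measured as medium luminescence with coelenterazine, after 16 h compound pretreatment of SH-SY5Y-GLuc-SERCaMP cells; primary at three concentrations up to 38.3 uM, follow-up at 11 (up to 76.6 uM).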

[3] = Cytotoxicity counterscreen for inhibitors of SARS-CoV-2 cell entry (AID 1645845; calls by dose curve; note: nearly all actives have a fitted effect of over 50% in size)
How it was run: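 ATP-content luminescence (ATPLite 1step, 15 min RT) read after 48 h compound exposure of Expi293F cells stably expressing human ACE2; normalized to cells-only wells and media-only wells.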

[4] = Primary qHTS to identify inhibitors of SARS-CoV-2 cell entry (AID 1645846; calls by dose curve; note: nearly all actives have a fitted effect of over 45% in size; note: potency is the fitted concentration of half-maximal effect); settings: activity change, negative = inhibition: at 57.1 µM (top of the series) unless noted
How it was run: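 Luminescence readout (Bright-Glo luciferase) 48 h after pseudoparticle addition. HEK293-ACE2 cells, 1500/well; compound pre-incubation 1 h; Normalized to spike PP and bald PP.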

[5] = Primary qHTS for inhibitors of nuclear receptor binding SET domain protein 2 (NSD2) in an RCH-ACV wild type WT cells (2C) (AID 1645877); note: nearly all actives have a fitted effect of over 70% in size; note: potency is the fitted concentration of half-maximal effect
[6] = Cell Viability qHTS for small molecule stabilizers of the endoplasmic reticulum resident proteome (AID 1508629); settings: cell viability counter-screen, 100 nM thapsigargin for final 4 h;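 note: compound exposure about 46 h in total before the viability read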; note: potency is the fitted concentration of half-maximal effect;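 for max response: human SH-SY5Y neuroblastoma cells carrying the GLuc-SERCaMP reporter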
[7] = molecular target: Cytochrome P450 2D6 (Homo sapiens) (UniProt P10635); assay: Cytochrome P450 family 2 subfamily D member 6 (CYP2D6) small molecule antagonists: luciferase biochemical (cell-free) qHTS assay (AID 1645840; active = well fitted curve in the direction sought with a large enough effect in the repeat runs; an effect the other way counts as inactive or inconclusive; note: nearly all actives have a fitted effect of over 55% in size)
Chain of Cytochrome P450 2D6 (Homo sapiens) (P10635 whole entry, looked up): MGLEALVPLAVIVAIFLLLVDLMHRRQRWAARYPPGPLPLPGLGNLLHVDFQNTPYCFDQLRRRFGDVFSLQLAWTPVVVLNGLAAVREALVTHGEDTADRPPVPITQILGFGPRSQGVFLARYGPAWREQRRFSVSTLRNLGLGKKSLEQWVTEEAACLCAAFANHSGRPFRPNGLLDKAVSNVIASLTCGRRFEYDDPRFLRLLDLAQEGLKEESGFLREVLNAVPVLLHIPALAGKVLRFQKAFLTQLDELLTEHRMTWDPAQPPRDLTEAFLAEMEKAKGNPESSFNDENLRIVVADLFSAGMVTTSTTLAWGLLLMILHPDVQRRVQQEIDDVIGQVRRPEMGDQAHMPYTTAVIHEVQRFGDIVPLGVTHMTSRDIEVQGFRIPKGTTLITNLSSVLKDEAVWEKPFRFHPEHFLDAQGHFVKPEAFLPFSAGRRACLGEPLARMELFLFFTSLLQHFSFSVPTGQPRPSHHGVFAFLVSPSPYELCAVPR
How it was run: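 P450-Glo CYP2D6 system: proluciferin substrate converted by enzyme to luciferin, read by luminescence proportional to activity. Enzyme-substrate mix with compound 10 min at room temperature, then NADPH regeneration 1 h before detection reagent.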

[8] = molecular target: Cytochrome P450 2C9 (Homo sapiens) (UniProt P11712); assay: Cytochrome P450 family 2 subfamily C member 9 (CYP2C9) small molecule antagonists: luciferase biochemical (cell-free) qHTS assay (AID 1645842; active = well fitted curve in the direction sought with a large enough effect in the repeat runs; an effect the other way counts as inactive or inconclusive; note: nearly all actives have a fitted effect of over 55% in size; note: potency is the fitted concentration of half-maximal effect)
Chain of Cytochrome P450 2C9 (Homo sapiens) (P11712 whole entry, looked up): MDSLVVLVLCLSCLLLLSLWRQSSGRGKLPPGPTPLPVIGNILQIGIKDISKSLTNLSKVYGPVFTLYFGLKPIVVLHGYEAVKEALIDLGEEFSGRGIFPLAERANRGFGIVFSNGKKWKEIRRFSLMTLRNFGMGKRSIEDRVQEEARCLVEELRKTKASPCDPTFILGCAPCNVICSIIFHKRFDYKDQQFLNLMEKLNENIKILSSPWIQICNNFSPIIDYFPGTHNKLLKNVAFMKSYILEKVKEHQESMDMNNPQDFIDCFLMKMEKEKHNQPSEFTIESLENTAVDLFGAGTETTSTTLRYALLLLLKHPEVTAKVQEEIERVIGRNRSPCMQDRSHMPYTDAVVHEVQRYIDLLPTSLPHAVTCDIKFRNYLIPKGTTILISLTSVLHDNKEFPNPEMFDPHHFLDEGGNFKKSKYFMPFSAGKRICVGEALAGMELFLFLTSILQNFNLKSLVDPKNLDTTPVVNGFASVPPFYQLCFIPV
How it was run: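 P450-Glo CYP2C9 system: proluciferin substrate with enzyme in mix containing 0.4% BSA, 10 min at room temperature, then NADPH regeneration solution added and incubated 1 h at 37C. Detection reagent stopped reaction; luminescence read after 20 min as RLU.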

[9] = Primary qHTS for inhibitors of nuclear receptor binding SET domain protein 2 (NSD2) in an isogenic RCH-ACV NSD2 p.E1099K mutant (9B) (AID 1645876); note: nearly all actives have a fitted effect of over 70% in size; note: potency is the fitted concentration of half-maximal effect
[10] = molecular target: Papain (Carica papaya) (UniProt P00784); assay: Primary qHTS assay for inhibitors of the protease papain (AID 1645873);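 note: papain turnover of Z-FR-AMC read as the AMC fluorescence gain over 10 min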
Chain of Papain (Carica papaya) (P00784 whole entry, looked up): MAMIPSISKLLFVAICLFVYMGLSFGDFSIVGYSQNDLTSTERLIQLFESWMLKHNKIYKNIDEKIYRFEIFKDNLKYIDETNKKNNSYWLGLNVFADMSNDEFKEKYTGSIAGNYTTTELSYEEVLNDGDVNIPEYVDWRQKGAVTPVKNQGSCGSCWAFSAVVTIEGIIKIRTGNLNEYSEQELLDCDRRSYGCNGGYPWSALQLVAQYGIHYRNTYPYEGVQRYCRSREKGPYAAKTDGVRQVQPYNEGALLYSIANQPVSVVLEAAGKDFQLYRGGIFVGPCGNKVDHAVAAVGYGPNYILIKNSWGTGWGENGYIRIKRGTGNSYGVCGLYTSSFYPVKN

Compound: COc1cccc2c1[C@]13CCN(CC4CC4)[C@H](C2)[C@]1(OC)CCC(=O)C3
- Potency [1]: inactive

Compound: CC(=Cc1csc(C)n1)[C@@H]1C[C@H]2O[C@]2(C)CCC[C@H](C)[C@@H](O)[C@@H](C)C(=O)C(C)(C)[C@@H](O)CC(=O)O1
- Potency [1]: inactive

Compound: CC=C(C)C(=O)N[C@@H](c1ccccc1)[C@@H](O)C(=O)O[C@H]1C[C@@]2(O)[C@@H](OC(=O)c3ccccc3)[C@@H]3[C@]4(OC(C)=O)CO[C@@H]4C[C@H](O)[C@@]3(C)C(=O)[C@H](OC(C)=O)C(=C1C)C2(C)C
- Potency [1]: inactive

Compound: COc1ccc2c(c1)CN(C)CC2c1ccc(Cl)c(Cl)c1 (centres undefined)
- Potency [1]: inactive

Compound: C=CCON=C(C[C@H]1O[C@@H]2O[C@]3(C)CC[C@@H]4[C@H](C)CC[C@@H]([C@H]1C)[C@@]24OO3)[C@H]1O[C@@H]2O[C@]3(C)CC[C@H]4[C@H](C)CC[C@@H]([C@@H]1C)[C@@]24OO3
- Potency [1]: inactive

Compound: CCCN1CCO[C@@H]2c3cc(O)ccc3OC[C@@H]21
- Potency [1]: inactive

Compound: N#C[C@H](O[C@@H]1O[C@H](CO[C@@H]2O[C@H](CO)[C@H](O)[C@H](O)[C@H]2O)[C@H](O)[C@H](O)[C@H]1O)c1ccccc1
- Potency [1]: inactive

Compound: CN1CCN(c2ccc([N+](=O)[O-])c3no[n+]([O-])c23)CC1
- Potency [2]: inactive
- Potency [3]: inactive
- activity change, negative = inhibition [4]: -23.8%
- Potency [5]: 20.9 µM (active)

Compound: CC(C)N[C@@H]1CCn2c(=O)[nH]c3cccc(c32)[C@@H]1O
- Potency [1]: inactive

Compound: Nc1c(Cl)c(Cl)c(Cl)c(Cl)c1Cl
- Potency [2]: inactive
- max response [6]: 1.55% (inactive)
- Potency [7]: inactive
- Potency [8]: inactive
- Potency [9]: inactive
- Potency [5]: inactive

Compound: C[C@]12CCC(=O)C(O)=C1CC[C@@H]1[C@H]3CCC(=O)[C@@]3(C)CC[C@@H]12
- Potency [1]: inactive

Compound: CC(C)(O)C=CC(=O)[C@](C)(O)[C@H]1[C@H](O)C[C@]2(C)[C@@H]3CC=C4[C@@H](C=C(O)C(=O)C4(C)C)[C@]3(C)C(=O)C[C@@]12C
- Potency [1]: inactive

Compound: C1=C2CCCN[C@H]2[C@@H]2C[C@H]1[C@@H]1CCCCN1C2
- Potency [1]: inactive

Compound: Clc1cnc(Oc2ccc(Oc3ncc(Cl)cc3Cl)cc2)c(Cl)c1
- Potency [1]: inactive

Compound: C[C@@H]1CC[C@H]2[C@@H](C)C(=O)O[C@@H]3O[C@@]4(C)CC[C@H]1[C@]32OO4
- Potency [1]: inactive

Compound: NCc1cc(=O)[nH]o1
- Potency [2]: inactive
- Potency [1]: inactive
- Potency [10]: inactive

Compound: O=[N+]([O-])c1c2ccccc2cc2ccccc12
- Potency [2]: inactive
- max response [6]: -4.03% (inactive)
- Potency [7]: inactive
- Potency [8]: 10.8 µM (active)
- Potency [5]: inactive

Compound: CNCCc1ccc(O)c(O)c1
- Potency [2]: 39.8 µM (active)
- max response [6]: 11.4% (inactive)
- Potency [10]: inactive

Compound: C[C@@H]1O[C@@H](O[C@@H]2C=C3CC[C@@H]4[C@@H](CC[C@]5(C)[C@H](c6ccc(=O)oc6)CC[C@@]45O)[C@@]3(C)CC2)[C@H](O)[C@H](O)[C@H]1O
- Potency [1]: inactive

Compound: C/C=C(/C)C(=O)O[C@H]1C(C)=C2[C@H]([C@@H]1OC(=O)CCCCCCC)[C@@](C)(OC(C)=O)C[C@H](OC(=O)CCC)[C@@]1(O)[C@H]2OC(=O)[C@@]1(C)O
- Potency [2]: inactive
- Potency [6]: 251 nM (active) and 224 nM (active)
- Potency [1]: inactive
- Potency [4]: 22.4 µM (active)
- Potency [9]: 5.8 nM (active) and 16.6 nM (active)
- Potency [5]: 6.5 nM (active) and 16.6 nM (active)

Compound: Cc1c(C(=O)c2cccc3ccccc23)c2cccc3c2n1[C@H](CN1CCOCC1)CO3
- activity change, negative = inhibition [1]: -12% [at 3.88 µM] (inactive)

Compound: CC(O)=C(C#N)C(=O)Nc1cc(Br)ccc1Br
- Potency [1]: inactive

Compound: c1ccc2c(CN3CCNCC3)cccc2c1
- max response [6]: 15% (inactive)
- Potency [3]: inactive
- activity change, negative = inhibition [4]: -23.2%
- Potency [9]: inactive
- Potency [5]: inactive

Compound: CC=C(C)C(=O)O[C@H]1C(C)=C2[C@@H]3OC(=O)[C@@](C)(O)[C@@]3(O)[C@@H](OC(=O)CCC)C[C@](C)(OC(C)=O)[C@@H]2[C@@H]1OC(=O)CCCCCCC
- Potency [2]: inactive
- Potency [6]: 282 nM (active)
- Potency [1]: inactive

Compound: c1cc2c(cc1[C@H]1OC[C@H]3[C@H]1CO[C@H]3c1ccc3c(c1)OCO3)OCO2
- Potency [1]: inactive

Compound: C[C@@H]1[C@H](O)[C@@H](C)C=CC=CCCC=CC=CC=CC=C[C@H](O[C@H]2O[C@@H](C)[C@H](O)[C@@H](N)[C@@H]2O)CC2O[C@](O)(C[C@@H](O)[C@H](O)CC[C@@H](O)C[C@@H](O)C[C@@H](O)CC(=O)O[C@H]1C)C[C@H](O)[C@H]2C(=O)O
- Potency [1]: inactive

Compound: O=C1CCC[C@@H]2[C@H]3CCCN4CCC[C@@H](CN12)[C@@H]34
- Potency [1]: inactive
